Data taken from PubChem BioAssay (NCATS).
Inconclusive results are not listed. Entries that show only a call come without a potency. Unmarked numbers belong to inactive results. Calls of active or inactive are those of the source. Calls follow the shape of the dose curve; as a rule, active = well fitted inhibition curve with a large enough effect; inconclusive = small, poorly fitted or top-dose-only effect; inactive = no such curve, though single readings can be large or run the other way.

System: Zika virus NS2B-NS3 protease (linked construct)
Assay: Primary screen NINDS Rhodamine qHTS for Zika virus inhibitors (AID 1347160); also: nearly all actives have a fitted effect of over 55% in size
Settings: purified NS2B-NS3 protease, Rhodamine110 substrate fluorescence; series mostly up to 57.1 µM
How it was run: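 Purified NS2B-NS3 protease with the NS2B hydrophilic domain joined by a flexible linker (25 nM) in 10 mM Tris-HCl pH 8.0, 0.01% Tween 20, preincubated 15 min at RT with compound; Rhodamine110 peptide substrate 1.5 µM; fluorescence change over 15 min; 4-parameter Hill fit.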
Potency is read from the fitted curve at half-maximal effect.

Row | SMILES | Potency | activity change, negative = inhibition
1 | COC(=O)C1=CO[C@@H](O[C@@H]2O[C@H](CO)[C@@H](O)[C@H](O)[C@H]2O)[C@@H]2[C@@](C)(O)[C@@H](OC(=O)/C=C/c3ccc(O)cc3)C[C@]12O | inactive | –
2 | C[C@@H]1O[C@@H](O[C@H]2[C@H](O[C@H]3[C@H](O)[C@@H](C(=O)O)O[C@@H](O[C@H]4CC[C@@]5(C)C(CC[C@]6(C)C5CC[C@]57OC[C@@]8(CCC(C)(C)CC85)[C@H](O)C[C@]76C)C4(C)C)[C@@H]3O[C@@H]3O[C@H](CO)[C@@H](O[C@@H]4OC[C@@H](O)[C@H](O)[C@H]4O)[C@H](O)[C@H]3O)O[C@H](CO)[C@H](O)[C@@H]2O)[C@H](O)[C@H](O)[C@H]1O (some centres undefined) | – | -19.8% [at 10.7 µM]
3 | CN(C)CC1CCOC1(c1ccccc1)c1ccccc1 (centres undefined) | inactive | –
4 | CC(=O)SCC(=O)c1ccc(NS(=O)(=O)c2ccc(OCCCN(C)C)cc2)nc1 | inactive | –
5 | CC1(C)CCCC2(C)C1CC=C1C(=O)OC(O)C12O (centres undefined) | inactive | –
6 | O=S(=O)(NC1CCC(c2cc(F)ccc2F)(S(=O)(=O)c2ccc(Cl)cc2)CC1)C(F)(F)F (centres undefined) | 12.6 µM (active) | –
7 | CC(C)(C)NS(=O)(=O)c1cncc(-c2cc(F)c3nc(N)nn3c2)c1 | inactive | –
8 | CC1=CC(=O)[C@]2(O[C@@H]3O[C@@H](C)[C@H](O)[C@@H](O)[C@H]3OC(=O)/C=C/c3ccccc3)C=CO[C@@H](O[C@@H]3O[C@H](CO)[C@@H](O)[C@H](O)[C@H]3O)[C@H]12 | inactive | –
9 | CC(=O)CCC1=C(C)C(O[C@@H]2O[C@H](CO)[C@@H](O)[C@H](O)[C@H]2O)C(O)CC1(C)C (some centres undefined) | inactive | –
